Assay outcomes deposited in PubChem BioAssay by several laboratories.
M1 antagonist: blocks the rat M1 muscarinic receptor response to acetylcholine; CHO-M1 cells, Fluo-4 calcium, ACh EC80 antagonist mode; hits give low values; AID 628; B-score at 10 µM; 3.4% of 64,000 active;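 active = calcium fluorescence response, raw or row-and-column corrected B-score, differing from the plate sample mean either way at a set confidence level, mostly lower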
Target sequence (P08482 whole entry, looked up): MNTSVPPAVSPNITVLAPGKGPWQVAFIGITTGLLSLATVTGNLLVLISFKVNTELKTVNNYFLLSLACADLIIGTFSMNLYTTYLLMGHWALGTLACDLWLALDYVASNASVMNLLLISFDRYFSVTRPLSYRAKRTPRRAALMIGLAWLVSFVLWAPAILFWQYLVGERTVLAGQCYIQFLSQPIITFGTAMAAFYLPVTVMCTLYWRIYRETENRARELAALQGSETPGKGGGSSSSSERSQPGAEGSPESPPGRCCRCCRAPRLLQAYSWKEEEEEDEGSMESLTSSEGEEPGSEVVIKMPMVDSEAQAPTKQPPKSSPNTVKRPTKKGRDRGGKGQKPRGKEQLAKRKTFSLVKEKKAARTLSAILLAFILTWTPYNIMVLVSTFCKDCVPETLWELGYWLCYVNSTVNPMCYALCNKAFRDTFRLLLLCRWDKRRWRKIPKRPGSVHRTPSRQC
Htt clearance: mutant huntingtin protein clearance. HeLa Exon1htt(103Q)mCFP, aggregate imaging; zero = plate's median compound well. inhibition, % at 1.5 µM. 0.42% of 47,000 active;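 active = inhibition of aggregate fluorescence above about 70%, also judged a hit by eye on the cell image, limit read from the data, passing the limit was not always enough; inconclusive = no rule stated for this call; inactive = not judged a hit on image review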;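 also: cells exposed to compound for three days before fixation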
M1 agonist: activates the M1 muscarinic receptor. CHO-M1 cells, Fluo-4 calcium fluorescence, agonist mode; hits give high values. B-score at 10 µM. 3% of 64,000 active;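 active = fluorescence rise, raw or as B-score row- and column-corrected plate score, outside the 99.7% band of its plate's samples, either direction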
WNV NS2B-NS3 inh: inhibitors of West Nile virus NS2B-NS3 protease | z-score (no concentration beside the values) | WNV NS2B-NS3 protease, fluorogenic substrate Ex360/Em465; hits give low values | 0.18% of 65,000 active | P06935; in the data active = z-score below about -3
Target sequence (P06935 1371-1501 limits assumed): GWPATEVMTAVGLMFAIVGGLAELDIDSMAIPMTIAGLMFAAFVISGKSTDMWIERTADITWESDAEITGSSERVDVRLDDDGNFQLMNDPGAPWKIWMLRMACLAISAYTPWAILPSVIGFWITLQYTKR
Target sequence (P06935 1502-1679 limits assumed): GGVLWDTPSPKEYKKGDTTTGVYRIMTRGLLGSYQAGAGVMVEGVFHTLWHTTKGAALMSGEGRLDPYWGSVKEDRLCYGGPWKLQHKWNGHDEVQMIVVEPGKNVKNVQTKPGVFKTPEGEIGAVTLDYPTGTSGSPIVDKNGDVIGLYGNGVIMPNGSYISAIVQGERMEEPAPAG
D1 allo mod: D1 dopamine receptor (human) allosteric modulation | P21728 | HEK293 D1, CRE-luciferase, dopamine EC30 potentiation; actives deviate in either direction | B-score at 10 µM | 5.9% of 58,000 active | AID 641;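 active = luminescence count or its row- and column-corrected plate score outside the 99.7% band of the plate's sample wells, on either side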
M1 ag confirm: confirmation of rat M1 muscarinic receptor agonists; shares compounds with M1 agonist; CHO-M1 cells, Fluo-4 calcium fluorescence, agonist mode; actives lie on both sides; fluorescence change (max-min) at 10 µM; 19% of 1,700 active; AID 1488;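 active = fluorescence change differs from the solvent-only DMSO control mean at a set confidence level in both duplicate runs; inconclusive = differs from solvent-only control mean in just one of two runs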;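 also: an EC20 dose of acetylcholine follows compound addition during the same imaging run; raw fluorescence intensity difference in instrument units with no normalization to controls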
M4 agonist ctr: counter-screen for M1 agonists: activity at rat M4 receptor. shares compounds with M1 agonist. CHO M4/Gqi5 cells, Fluo-4 calcium fluorescence, agonist mode; actives lie on both sides. fluorescence change (max-min) at 10 µM. 9% of 1,700 active. AID 1741;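 active = fluorescence change differing from the plate's solvent-only control wells at 99.7% confidence in both duplicates, whether higher or lower; inconclusive = differs from solvent controls in only one of two duplicates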
M1 antag conf: M1 muscarinic receptor (rat) antagonism, confirmed | shares compounds with M1 antagonist | CHO-M1 cells, Fluo-4 calcium, ACh EC80 antagonism; hits give low values | calcium response (max-min fluorescence) at 10 µM | 43% of 1,700 active;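 active = calcium response below the same-plate mean of wells given acetylcholine alone at its 80%-effect dose, minus 3 SD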;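 also: raw fluorescence intensity difference in arbitrary instrument units and not normalized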
mGluR4 antag: mGluR4 (human) activity, M1 antagonist secondary assay; fluorescence response (max-min) at 10 µM; 0.9% of 1,700 active; shares compounds with M1 antagonist; AID 678; CHO-mGluR4 calcium flux, Fluo-4 fluorescence, glutamate EC80; hits give low values;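 active = fluorescence response below the plate's average for near-maximal glutamate wells, less 3 SD of those wells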;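 also: raw unnormalized fluorescence span taken in the window right after glutamate addition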
D1 PAM confirm: confirmation of human D1 dopamine receptor allosteric modulators; shares compounds with D1 allo mod; HEK293 D1 CRE-luciferase, dopamine EC30 potentiation; hits give high values; luminescence at 10 µM; 88% of 2,200 active;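 active = luminescence in either of two replicates above the same-plate mean plus 3 SD of the low-dose dopamine control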
Isoprot counter: counter-screen for D1 modulators: isoproterenol response in HEK293 cells; shares compounds with D1 allo mod; HEK293 D1 CRE-luciferase, isoproterenol EC30 counter-screen; calls only at 10 µM; 63% of 2,200 active;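 active = luminescence in either replicate above plate mean of wells with a partly effective reference agonist dose plus 3 SD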;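 also: isoproterenol raises cAMP through native beta-adrenoceptor Gs so signal bypasses D1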
* = called active by the depositor; i = inactive; ? = inconclusive; / = no result shown. This is a sample that favours compounds with a hit; in the whole collection about 8.9% have one here.

SMILES | M1 antagonist | Htt clearance | M1 agonist | WNV NS2B-NS3 inh | D1 allo mod | M1 antag conf | mGluR4 antag | others
Cc1c(C(=O)N2CCC3(CC2)OCCO3)oc2ccccc12 | -2.28* | -18.4 | -0.453 | -0.49 | -0.698 | 519 | 171
Cc1ccc2nc(N3CCC(C(=O)N4CCC5(CC4)OCCO5)CC3)sc2c1 | -0.997* | 9.2 | -0.0485 | 0.37 | / | 471* | 247
O=C(O)C12C3CCCC1C32c1ccccc1 (configuration not stated) | 0.689 | / | -0.125 | 0.91 | -0.0122 | / | /
Cc1ccc(S(=O)(=O)Nc2cc(C(=O)N3CCC4(CC3)OCCO4)ccc2N2CCCCC2)cc1 | -0.416 | 28.1 | 2.8* | -0.21 | 0.337 | / | / | M1 ag confirm=-9.92;M4 agonist ctr=-19.7
COc1ccc(CCn2c(O)c(C=NCCCN(C)C)c(=O)[nH]c2=O)cc1OC | 0.311 | 38.9 | 0.319 | -0.06 | 0.472 | / | /
CN1CCC(OC(=O)C2c3ccccc3Oc3ccccc32)CC1 | -14.2* | / | -0.401 | -0.04 | -1.38 | 24.7* | 186
CCOC(=O)c1c(N)n(Cc2ccco2)c2nc3ccccc3nc12 | -0.289 | -20.7 | -0.00203 | 4.17 | 0.6 | / | /
COc1ccc(CN2CCN(Cc3ccccc3)CC2)c(OC)c1 | -0.0458 | / | -0.369 | -1.99 | -3.37 | / | /
O=C(COc1ccc(Cl)cc1)N1CCN(Cc2ccccc2)CC1 | / | -12.4 | / | -1.74 | 0.0666 | / | /
COc1cccc(CNC2CN3CCC2CC3)c1OC (configuration not stated) | -5.14* | -28.5 | 0.218 | -0.76 | 1.91 | 392* | 196
COc1ccc(CCNCc2ccc(SC)cc2)cc1 | / | 15.5 | / | / | / | / | /
CC(C)Cn1cc(C(=O)N2CCC3(CC2)OCCO3)c2c3ccccc3n(C)c2c1=O | -1.57 | -19.0 | 3.03* | 0.03 | -1.19 | / | / | M1 ag confirm=-2;M4 agonist ctr=-18.7
CCCC1(CCC)C(=O)NC(=NCc2ccccc2)NC1=O | 0.0299 | / | 0.684 | -0.44 | -0.316 | / | /
CCCNC(=O)N1C2CCC1CC(O)(c1cccnc1)C2 (configuration not stated) | 0.945 | 14.2 | -0.188 | 0.12 | -0.138 | / | /
CCCCn1c(NC(=O)c2ccco2)c(C(=O)OCC)c2nc3ccccc3nc21 | -0.372 | -36.1 | 6.61* | 1.31 | 0.884 | / | / | M1 ag confirm=24.4;M4 agonist ctr=?
Cn1cc(C(=O)N2CCC3(CC2)OCCO3)c2c3ccccc3n(C)c2c1=O | 0.00142 | / | -0.0893 | -0.15 | 0.856 | / | /
C=C(C)c1cccc(C(C)(C)NC(=O)NC2CN3CCC2CC3)c1 (configuration not stated) | / | / | / | -0.36 | 0.0361 | / | /
Cc1ccc(C2=NCC(=O)N(CC(=O)N3CCCCC3)c3sc(C)c(C)c32)cc1 | / | 19.8 | / | / | / | / | /
Cn1cccc1CNCCc1ccccc1F | -0.713 | -12.4 | 1.19 | -0.17 | -1.05 | / | /
Cc1[nH]c2c(Cl)cccc2c1CCN | -2.84* | 64.6 | 0.217 | -0.00488 | 0.0362 | 621 | 191
OC(Cc1ccccc1)(c1ccccc1)C1CN2CCC1CC2 (configuration not stated) | -7.21* | / | 0.963 | -0.71 | -0.319 | 54.7* | 274
c1ccc(C(OCCN2CCNCC2)c2ccccc2)cc1 | -14.3* | / | 0.492 | -0.27 | 0.129 | 148* | 219
OC(COCc1ccc(Cl)cc1)CN1CC=C(c2ccccc2)CC1 (configuration not stated) | -4.04* | / | -2.8* | -1.51 | -1.18 | 475* | 177 | M1 ag confirm=-6.81;M4 agonist ctr=-22.3
CN(C)CCc1nc2ccccc2c(=O)n1-c1ccccc1 | -6.25* | -1.3 | 0.839 | 0.79 | -0.129 | 475 | 249
CCN1CCN(Cc2cc(Br)cc(OC)c2O)CC1 | -1.89* | 48.2 | 0.0244 | 0.25 | -2.39 | 350* | 243
SMILES | M1 antagonist | Htt clearance | M1 agonist | WNV NS2B-NS3 inh | D1 allo mod | M1 antag conf | mGluR4 antag | others
O=C(O)c1cc2ccccc2oc1=O | -0.337 | 14.7 | -1.13 | 0.88 | -0.28 | / | /
CC(C)=CCC12CN3CCN(CC(C3)C1=O)C2 | -0.184 | / | 0.642 | 0.7 | / | / | /
O=C(Nc1ccc2c(c1)OCO2)c1cn(Cc2ccc(F)cc2)nn1 | 0.574 | / | -1.25 | 2.09 | 1.12 | / | /
CCN1c2nc3ccccn3c(=O)c2CC2(C(=O)N(C)C(=O)N(C)C2=O)C1C (configuration not stated) | 0.125 | -19.9 | -0.0481 | -1.09 | -1.44 | / | /
Cc1ccc(S(=O)(=O)NCC2CCC(C(=O)N3CCC4(CC3)OCCO4)CC2)cc1 (configuration not stated) | 0.377 | / | -0.132 | 1.49 | 0.00197 | / | /
Cc1ccc(C2(O)CCN3CCCCC32)cc1 (configuration not stated) | 0.483 | -57.4 | 0.585 | -0.33 | -1.62 | / | /
O=C(c1cc2ccccc2oc1=O)N1CCC2(CC1)OCCO2 | -3.7* | / | -0.0829 | -0.82 | -0.269 | 609 | 230
O=c1c2ccccc2nc(N2CCCC2)n1-c1ccc(Cl)cc1 | -0.707 | / | 0.652 | 0.03 | / | / | /
Cn1c2ccccc2c2c(C(=O)N3CCC4(CC3)OCCO4)cn(C3CCCCC3)c(=O)c21 | -0.67 | / | 4.35* | 0.73 | -0.533 | / | / | M1 ag confirm=-13.7;M4 agonist ctr=-54
Cc1ccc2c(c1)C1CN(C)CCC1N2C(=O)Nc1cccc(Cl)c1 (configuration not stated) | / | -35.6 | / | / | / | / | /
O=C(COc1ccc(Cl)cc1)NC1CN2CCC1CC2 (configuration not stated) | -15.9* | / | 0.594 | -0.29 | -1.1 | 398* | 257
Cc1ccnc(-n2c(C)cc(C=C3C(=O)N(C)C(=S)N(C)C3=O)c2C)c1 | / | 46.7 | / | / | / | / | /
CCOC(=O)/C(CCCN(CC)CC)=N\O | -2.94* | / | -0.712 | 1.46 | 0.517 | 251* | 221
CCCCc1nc(N2CCNCC2)c(C#N)c2c1CSC(C)(C)C2 | -9.75* | -23.1 | -0.324 | 0.31 | / | 60.7* | 220
COc1cc(C2NCc3ccccc3-n3cccc32)ccc1O (configuration not stated) | -1.08* | 36.6 | -1.01 | 1.01 | -0.0977 | 554 | 225
CCN(CC)CCCNC(=O)c1c(O)c2ccccc2n(Cc2ccccc2)c1=O | -5.39* | / | -0.267 | -0.1 | / | 393* | 210
COc1ccc(C2NCc3ccccc3-n3cccc32)cc1 (configuration not stated) | / | 19.6 | / | / | / | / | /
C[C@H]1OC[C@@H](C[N+](C)(C)C)O1 | -9.65* | / | 48.3* | -1.04 | 5.71* | / | / | M1 ag confirm=527*;M4 agonist ctr=220*;D1 PAM confirm=10372*;Isoprot counter=i
